Only some compounds are listed: those with a hit (about 3.5% of all), similar ones and a draw of the others.
Autofluor counter – counter-screen for toxin protease inhibitors: compound fluorescence. AID 624483. fluorescence intensity (concentration not given with the values). compound autofluorescence counterscreen, microsphere flow cytometry; stronger effect = higher value. actives 3.1% (n = 360,000); in the data active = fluorescence intensity above about 16000; inconclusive = no clear call, values can overlap the other calls
BoNT F protease – inhibitors of Botulinum neurotoxin F light chain protease; Multiplex microsphere protease cleavage assay, flow cytometry; inhibition, % at 10 µM; actives 0.22% (n = 360,000); in the data active = inhibition above about 35%, passing the limit was not always enough; inconclusive = no clear call, values can overlap the other calls; note: plate controls were buffer without enzyme for full effect and enzyme alone for no effect
BoNT-A LC inh2 – BoNT A light chain protease inhibition; actives 0.17% (n = 360,000); inhibition, % at 10 µM; multiplex microsphere protease substrate cleavage, flow cytometry; note: plate controls were buffer without enzyme for full effect and enzyme alone for no effect
Anthrax LF inh2 – anthrax lethal factor protease inhibition; P15917; multiplex microsphere protease cleavage assay, LF; inhibition, % at 10 µM; actives 0.12% (n = 360,000); AID 588501; note: plate controls were buffer without enzyme for full effect and enzyme alone for no effect
Target sequence (P15917 whole entry, looked up): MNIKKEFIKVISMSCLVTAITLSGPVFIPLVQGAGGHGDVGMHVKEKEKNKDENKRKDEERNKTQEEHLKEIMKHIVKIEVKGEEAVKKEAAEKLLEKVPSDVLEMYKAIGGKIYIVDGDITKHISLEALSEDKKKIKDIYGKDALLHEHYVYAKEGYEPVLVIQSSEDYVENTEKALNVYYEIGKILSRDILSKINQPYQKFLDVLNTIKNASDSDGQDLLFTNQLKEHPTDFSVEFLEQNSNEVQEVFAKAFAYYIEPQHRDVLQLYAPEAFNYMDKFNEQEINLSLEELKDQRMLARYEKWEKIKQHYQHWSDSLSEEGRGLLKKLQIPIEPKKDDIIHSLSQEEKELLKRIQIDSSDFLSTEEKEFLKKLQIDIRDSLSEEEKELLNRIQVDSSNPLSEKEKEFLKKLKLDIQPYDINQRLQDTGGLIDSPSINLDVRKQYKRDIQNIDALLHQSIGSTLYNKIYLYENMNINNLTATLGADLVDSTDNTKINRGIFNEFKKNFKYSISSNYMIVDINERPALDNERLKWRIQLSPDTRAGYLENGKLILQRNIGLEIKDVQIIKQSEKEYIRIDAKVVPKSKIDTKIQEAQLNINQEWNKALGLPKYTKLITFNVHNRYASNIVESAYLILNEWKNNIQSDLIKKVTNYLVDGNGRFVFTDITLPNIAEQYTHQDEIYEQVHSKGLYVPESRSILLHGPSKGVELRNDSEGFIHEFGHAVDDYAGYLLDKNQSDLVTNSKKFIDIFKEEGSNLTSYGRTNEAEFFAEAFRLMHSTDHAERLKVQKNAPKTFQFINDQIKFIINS
An asterisk follows results filed as active; u = inconclusive. Cut-off read from the data, not from the text of the source, unless noted: active = inhibition above about 30%; inconclusive = no clear call, values can overlap the other calls; inactive = below that.

SMILES	Autofluor counter	BoNT F protease	BoNT-A LC inh2	Anthrax LF inh2
CC(C)CC(=O)NC(Nc1ccccc1F)C(Cl)(Cl)Cl (stereo not drawn)	3128	0.2	-0.8	-7.0
COc1ccc(CNC(=O)c2ccc(CS(=O)(=O)Cc3ccccc3F)o2)cc1	4544	-2.8	-0.5	-0.4
CCCOC(=O)Nc1ccc(N2CCCCC2)cc1	22287*	1.0	1.9	-3.2
CCc1ccc([C@@H]2C[C@H]3CN(Cc4ccccc4OC)C(=O)[C@]34CCCN24)cc1	24775*	33.9	-6.6	7.2
S=c1[nH]ncn1/N=C/c1cccc(Oc2ccccc2)c1	4208	8.0	1.6	0.3
Cc1occc1C(=O)NNC(=S)Nc1ccccc1C(F)(F)F	8370	3.0	0.6	-1.9
COc1cccc(C2NC(=O)NC(O)(C(F)(F)F)C2C(=O)c2cccnc2)c1OC (stereo not drawn)	22761*	-0.5	0.7	1.3
Cc1ccc2nc3c(nc2c1)-c1ccccc1C3=O	23481*	-0.4	0.3	0.7
CCCCn1c(=N)n(CC(O)COc2cccc(C)c2)c2ccccc21 (stereo not drawn)	23566*	-5.6	-2.6	-3.5
COc1ccc(C(=O)c2[nH]c(N)c(C(=O)NCCc3c[nH]c4ccccc34)c2-c2ccccc2Br)cc1	6056	-4.0	0.0	-0.4
O=C(c1ccc(F)cc1)N1CCN(c2ccc([N+](=O)[O-])cc2-n2cccc2)CC1	5239	-4.6	0.4	3.0
Cc1onc(-c2ccccc2Cl)c1C(=O)Nc1ccc(F)c(F)c1	22619*	-3.1	0.1	-13.8
COc1ccc(-c2noc(CCCC(=O)Nc3ccc(C(N)=O)cc3)n2)cc1OC	4365	-7.4	-2.9	-1.0
CC(C)n1cc(/C=C2\NC(=O)N(c3cccc(Cl)c3)C2=O)c2ccccc21	19627*	-0.7	u	-3.1
COc1ccccc1OCCSc1nc2ccccc2n1CC(=O)O	3542	9.0	-0.1	0.4
CCOC(=O)C1(C)CCCCCN1C(=O)c1ccc(OC)cc1 (stereo not drawn)	3753	-0.2	0.3	-4.1
CCCN(C(=O)CCOc1ccc(C(C)(C)C)cc1)c1c(N)n(Cc2ccccc2)c(=O)[nH]c1=O	5180	-2.9	-0.4	7.4
CNC(=O)C1CC(=O)N(Cc2ccccc2)C(=Nc2ccc(OC)cc2)S1 (stereo not drawn)	23832*	-4.0	u	-0.6
COCCNC(=O)C1(C)CCCN(Cc2cccc(OC(=O)c3ccccc3)c2)C1 (stereo not drawn)	3858	-3.2	-0.3	-2.7
O=C(c1ccccc1F)N1CCN(c2ccccc2)CC1	19300*	1.1	1.7	3.0
O=C(O)CCC(=O)c1ccc(C2CCCCCC2)cc1	5516	0.4	-0.6	-2.9
C=C(C)CN1C(=O)C(O)(CC(=O)c2ccc3c(c2)OCCO3)c2ccccc21 (stereo not drawn)	3347	-8.4	-0.2	0.3
COc1cccc(N2CCN(C(=S)NCc3ccco3)CC2)c1	16347*	-4.3	-1.4	-6.2
COc1ccc(C(=O)OCC(N)=O)cc1[N+](=O)[O-]	9464	4.7	0.8	1.1
Cc1cccc(C)c1N1CCN(c2nc(N(C)C)oc(=O)c2C#N)CC1	23077*	2.3	0.3	0.8
SMILES	Autofluor counter	BoNT F protease	BoNT-A LC inh2	Anthrax LF inh2
COc1ccc2c(c1OC)OCC2C (stereo not drawn)	3607	-4.5	0.1	-3.8
Cc1cccc(NC(=S)NNC(=O)CCn2cc(C)cn2)c1	22732*	1.4	u	-1.8
CCn1c(SCC(=O)Nc2ccccc2C(=O)OC)nnc1-c1ccoc1C	4111	-5.2	-0.5	-2.4
CC(C)CSc1ncnc2c1oc1nc3c(cc12)COC(C)(C)C3	20132*	-2.8	-1.2	1.5
COc1ccc(CN(C)C(=O)c2ccncc2)c(OC)c1	5442	8.4	0.1	-0.8
Cc1cc(C(=O)NC(C)c2ccc3c(c2)OCO3)cs1 (stereo not drawn)	22313*	-6.6	u	1.7
O=C(CSc1nc2ccccc2c(=O)n1CCCC(=O)N1CCCC1)NCc1ccco1	23337*	-1.2	-0.5	-2.4
CC(C)c1ccc(C2OCC(C)([N+](=O)[O-])CO2)cc1 (stereo not drawn)	3478	-1.5	-0.2	2.9
CC1CCN(C(=O)c2cc3c(=O)n4ccccc4nc3s2)CC1	5521	7.5	2.5	2.6
Cc1cccc(NS(=O)(=O)c2ccccc2)n1	8847	-0.3	0.2	-1.3
NNC(=O)C1CC(O)CN1S(=O)(=O)c1ccc2ccccc2c1 (stereo not drawn)	3736	-1.8	0.3	0.1
COc1cccc(/C=N/NC(=O)c2ccc(N3CCCC3=O)cc2)c1	4932	-0.8	-1.5	-0.2
Nc1cc(S(=O)(=O)N2CCOCC2)ccc1N1CCOCC1	4066	-6.6	0.3	9.4
CCN1/C(=C/c2ccc3cc(C)ccc3[n+]2CC)Sc2ccc3sccc3c21	3616	-101.0	49.2*	-71.3
COc1ccccc1NC(=O)Nc1ccc(Br)cn1	2341	-1.6	0.0	-2.1
CC1CCCN(c2oc(-c3cccc4ccccc34)nc2C#N)C1 (stereo not drawn)	17536*	16.3	10.0	-15.0
Cc1ccccc1Cn1cnc2ccccc21	4632	-11.7	-1.4	1.2
CCOC(=O)Cn1c(S(=O)(=O)Cc2ccc(F)cc2)nc(-c2ccccc2)c1-c1ccccc1	16161*	0.2	u	-1.4
Nn1c(SCC(=O)Nc2cccc(F)c2)nnc1C1CCCCC1	22029*	3.7	1.0	-3.4
COc1ccc(NC(=O)Nc2ccc(Br)cn2)cc1OC	17621*	-12.6	-3.8	-2.8
COc1ccc(OC)c(-n2c(-c3ccccc3)n[nH]c2=S)c1	22480*	0.4	u	-4.3
COc1cc(-c2noc(-c3cccs3)n2)cc(OC)c1OC	20254*	-0.6	u	0.2
Cc1ccccc1-c1nc2sc(-c3ccccc3)cc2c(=O)o1	17440*	7.3	u	-5.1
Cc1ccc(S(=O)(=O)NN=C(c2ccccc2)c2cccs2)cc1	3716	-4.5	-0.2	-6.9
O=C(Nc1ccc(O)cc1)c1cc(S(=O)(=O)N2CCCC2)ccc1Cl	20180*	10.0	6.2	0.2
SMILES	Autofluor counter	BoNT F protease	BoNT-A LC inh2	Anthrax LF inh2
Cc1ccc(-n2c(N)c(C(=O)NCc3ccco3)sc2=S)cc1	2957	3.0	-1.0	-5.5
Cn1c(=O)c2c(nc(CN3CCN(c4ccccc4)CC3)n2Cc2ccccc2Cl)n(C)c1=O	19891*	-2.2	u	-0.3
Cc1ccc(S(=O)(=O)Nc2ccc3ccccc3c2)cc1	3935	-6.3	-0.3	-1.1
CCc1ccc([C@@H]2CC=C(C(=O)O)[C@H](c3ccc(F)cc3)N2S(=O)(=O)c2ccc(C)cc2)cc1	4059	-1.5	-0.3	-13.9
Clc1ccc(SCc2nc3ccccc3[nH]2)cc1	21863*	0.6	u	0.5
CC(/C=C/c1ccccc1)=N\Nc1nc(-c2ccccc2)cs1	24306*	-4.2	-2.7	-3.4
COCCNc1cc(C)nc2c(-c3ccccc3OC)c(C)nn12	4463	-7.2	-1.0	-10.8
COc1ccccc1N1CCN(S(=O)(=O)c2cccs2)CC1	7754	-0.6	0.0	-0.8
CCn1cc(/C=C(\NC(=O)c2ccccc2F)C(=O)NCCCn2ccnc2)c2ccccc21	4210	0.7	0.1	-1.0
COc1ccc(C(=O)O/N=C/c2c(C(F)(F)F)nn(C)c2SCc2ccccc2Cl)cc1	22636*	-2.4	0.8	-2.5
C(=N\n1cnnc1)/c1cccc(Oc2ccccc2)c1	22913*	0.4	1.0	-1.1
